Reference: PubChem BioAssay AID777 (Sanford-Burnham Center for Chemical Genomics, 2007)
In all, about 96,000 compounds went through this assay and about 19,000 (20%) were called active.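 How the source made its calls: active means blocking of liver enzyme CYP2C9 beyond about 50% at 5 µM (limit read from the data); inactive means the rest.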 A selection follows.

Each compound was assayed against Cytochrome P450 2C9 (Homo sapiens) (UniProt P11712) (assay: blockers of cytochrome P450 2C9 activity – biochemical, luminescence, ADME assay, primary screen (AID 777)). Details: CYP2C9 Supersomes, luciferin-H conversion, at 5 µM, hits give high values.
Sequence of Cytochrome P450 2C9 (Homo sapiens) (P11712 whole entry, looked up): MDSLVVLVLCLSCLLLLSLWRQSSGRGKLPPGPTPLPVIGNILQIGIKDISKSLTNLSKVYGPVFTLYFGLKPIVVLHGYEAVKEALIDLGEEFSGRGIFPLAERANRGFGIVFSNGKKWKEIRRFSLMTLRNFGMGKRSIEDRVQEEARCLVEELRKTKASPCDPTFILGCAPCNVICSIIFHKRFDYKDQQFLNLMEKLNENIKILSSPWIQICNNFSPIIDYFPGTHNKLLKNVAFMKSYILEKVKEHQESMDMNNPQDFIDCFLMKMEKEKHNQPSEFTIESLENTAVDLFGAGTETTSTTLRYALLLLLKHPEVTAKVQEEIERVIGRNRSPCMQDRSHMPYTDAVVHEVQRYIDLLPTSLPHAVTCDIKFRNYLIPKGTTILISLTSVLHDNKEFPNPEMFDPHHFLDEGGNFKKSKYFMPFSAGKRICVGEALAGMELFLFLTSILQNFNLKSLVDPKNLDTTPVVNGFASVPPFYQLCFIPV

inhibition, inactive:
Cc1noc(C)c1C(=O)N1CCOCC1 -7.1%
Cc1ccccc1NC(=O)c1ccccc1 0.6%
CCN(CC)C(=O)CC1(c2ccccc2OC)CCOC(C(C)C)C1 (stereo not drawn) 17%
CCOC(=O)c1sc(=S)n2c1[nH]c(=O)c1ccc(C(=O)OC)cc12 42.1%
Cc1cccc(NC(=O)/C(=C\c2ccco2)NC(=O)c2ccccc2)c1 32.5%
Cc1cc(NC(=O)Nc2ccccc2)n(-c2ccccc2)n1 14.5%
COC(=O)c1nc(NC(=O)c2ccc(Cl)cc2)n[nH]1 7.9%
C=CCn1c(CC(=O)Nc2cccc(OC)c2)nnc1SCC(=O)NC1CCCCC1 10%
NC(=O)Cn1c(=O)oc2ccccc21 -13.8%
O=C(NC1CCCC1)c1ccc(Br)s1 33.9%
CN=C1S/C(=C\c2ccc(Sc3ccc(Cl)cc3)o2)C(=O)N1C 29.4%
O=c1c2ccccc2nc2n1C(CSc1ccc(Cl)cc1)CN2 (stereo not drawn) -1.6%
N#CCCN1CCN(S(=O)(=O)c2ccc(S(=O)(=O)N3CCCC3)cc2)CC1 16.2%
Cn1c(Cc2csc(N)n2)nnc1SC/C=C/c1ccccc1 27.1%
COc1ccc(OC)c(CN2C(=O)CCC2(C)C(=O)NC2CCCCCC2)c1 (stereo not drawn) 30%
Cc1ccc(Oc2nc3ccccc3n3c(C)nnc23)cc1 13.5%
Cc1[nH]n(-c2ccccc2)c(=O)c1CCOC(=O)c1ccc(C(F)(F)F)cc1 -11.8%
CCOC(=O)C1(S(=O)(=O)c2ccc(Cl)cc2)CCN(Cc2ccccc2)CC1 21.8%
CC(=O)Nc1cccc(/C(C)=N/NC(=O)c2ccccc2Cl)c1 0.2%
N=c1ccn(CC(=O)NC(N)=O)c2ccccc12 -0.4%
NC(=S)c1ccc(C(N)=S)o1 23.3%
COc1ccc(CCN(Cc2cc3cccc(C)c3[nH]c2=O)C(=O)N2CCCC2)cc1OC 32.5%

inhibition, active:
COc1cc(C2C3C(=O)N(c4ccccc4)C(=O)C3ON2c2ccccc2)ccc1O (stereo not drawn) 69.1%
O=C(CSc1nnc(-c2cccs2)n1-c1ccccc1)NCc1ccco1 70.7%
COc1cc(C2CC(=O)N3CN(Cc4ccccc4)CSC3=C2C#N)ccc1OCc1ccccc1 (stereo not drawn) 86.4%
Cc1ccc(C(=O)/C=C/c2c(C)nn(-c3ccccc3)c2Cl)cc1 90.4%
CC(=NCc1ccco1)C1=C(O)c2ccccc2C1=O 78.9%
Cc1cc2c(=O)n(C)c(SCC(=O)c3cc4ccccc4o3)nc2s1 95.9%
